Data taken from PubChem BioAssay (EPA / NIEHS).
The source made the active and inactive calls. Rule for the calls: active = hit-call score of the fitted dose curve at least 0.9, where 1 is the maximum; inactive = score below 0.9.

Legend:
[1] = read-out: Interleukin-1 alpha (IL1a), IL1A (gene 3552); experiment: BSK_KF3CT_IL1a: BioMAP Diversity Plus: KF3CT Assay for Interleukin-1 alpha (IL1a) Biomarker Activity (AID 2283070); conditions: primary human keratinocytes with fibroblasts; actives raise or lower the signal
In short: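 Primary skin co-culture (keratinocytes, foreskin fibroblasts), 24 h exposure; ELISA for IL-1a; bidirectional curve fit vs DMSO.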

[2] = read-out: TIMP metallopeptidase inhibitor 2 (TIMP2), TIMP2 (gene 7077); experiment: BSK_KF3CT_TIMP2: BioMAP Diversity Plus: KF3CT Assay for TIMP metallopeptidase inhibitor 2 (TIMP2) Biomarker Activity (AID 2283071); conditions: primary human keratinocytes with fibroblasts; actives raise or lower the signal
In short: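 ELISA readout of TIMP-2 in keratinocyte plus foreskin fibroblast co-cultures (human skin primary cells), 24 h post-dose. Gain or loss of signal fitted relative to DMSO.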

[3] = read-out: Transforming growth factor beta 1 (TGFb1), TGFB1 (gene 7040); experiment: BSK_KF3CT_TGFb1: BioMAP Diversity Plus: KF3CT Assay for Transforming growth factor beta 1 (TGFb1) Biomarker Activity (AID 2283072); conditions: primary human keratinocytes with fibroblasts; actives raise or lower the signal
In short: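 Read-out: ELISA for TGF-b1 in keratinocyte/foreskin fibroblast human skin co-culture, 24 h after dosing; bidirectional curve fit vs DMSO baseline; gain or loss of signal scored.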

[4] = read-out: Matrix Metallopeptidase 9 (MMP9), MMP9 (gene 4318); experiment: BSK_KF3CT_MMP9: BioMAP Diversity Plus: KF3CT Assay for Matrix Metallopeptidase 9 (MMP9) Biomarker Activity (AID 2283074); conditions: primary human keratinocytes with fibroblasts; actives raise or lower the signal
In short: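 ELISA read-out of MMP-9 at 24 h post-dosing in a co-culture of human skin keratinocytes and foreskin fibroblasts. Gain or loss of signal was fitted in both directions against DMSO.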

[5] = read-out: urokinase plasminogen activator (uPA), PLAU (gene 5328); experiment: BSK_KF3CT_uPA: BioMAP Diversity Plus: KF3CT Assay for urokinase plasminogen activator (uPA) Biomarker Activity (AID 2283075); conditions: primary human keratinocytes with fibroblasts; actives raise or lower the signal
In short: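 Skin co-culture (keratinocytes + foreskin fibroblasts), human primary; 24 h post-dose; uPA by ELISA; gain/loss fit vs DMSO baseline.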

CD40, CD40 (gene 958) [6] = experiment: BSK_LPS_CD40: BioMAP Diversity Plus: LPS Assay for CD40 Biomarker Activity (AID 2283076); conditions: primary human HUVEC with PBMC; actives raise or lower the signal
In short: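 Cells were dosed, incubated 24 h, then assayed for CD40 by ELISA. Gain or loss of signal was analysed relative to DMSO controls. The culture paired human umbilical vein endothelium with peripheral blood mononuclear cells.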

[7] = read-out: E-selectin (Homo sapiens) (UniProt P16581); experiment: BSK_LPS_Eselectin: BioMAP Diversity Plus: LPS Assay for Eselectin Biomarker Activity (AID 2283077); conditions: primary human HUVEC with PBMC; actives raise or lower the signal
In short: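 Primary human vascular co-culture (endothelium plus PBMC) was dosed with chemical, then E-selectin quantified by ELISA at 24 h. Endpoint values derive from bidirectional curve fitting relative to DMSO.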

[8] = read-out: Interleukin-8 (IL8), CXCL8 (gene 3576); experiment: BSK_LPS_IL8: BioMAP Diversity Plus: LPS Assay for Interleukin-8 (IL8) Biomarker Activity (AID 2283078); conditions: primary human HUVEC with PBMC; actives raise or lower the signal
In short: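 Readout is IL-8 by ELISA, taken 24 h after compounds were added to LPS-stimulated endothelial/PBMC co-cultures. Both increases and decreases relative to DMSO control were scored through bidirectional fitting.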

[9] = BSK_LPS_SRB: Viability Assessment in the BioMAP Diversity Plus: LPS Assay (AID 2283079); conditions: primary human HUVEC with PBMC;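 note: total protein by sulforhodamine B absorbance as a cytotoxicity measure; measured one day after compound addition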
In short: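 Readout is SRB absorbance at 560 nm (0.1% stain, TCA-fixed parallel cultures) as a total-protein cytotoxicity measure. Cells: primary human umbilical vein endothelium plus peripheral blood mononuclear cells, 24 h after chemical exposure; DMSO served as baseline.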

[10] = read-out: Interleukin-1 alpha (IL1a), IL1A (gene 3552); experiment: BSK_LPS_IL1a: BioMAP Diversity Plus: LPS Assay for Interleukin-1 alpha (IL1a) Biomarker Activity (AID 2283080); conditions: primary human HUVEC with PBMC; actives raise or lower the signal
In short: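 ELISA read-out of IL-1 alpha from a human primary vascular co-culture (endothelium plus PBMC) under LPS, sampled 24 hours post-dosing. Activity was fitted in both directions relative to DMSO controls.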

[11] = read-out: Monocyte Chemoattractant Protein-1 (MCP1), CCL2 (gene 6347); experiment: BSK_LPS_MCP1: BioMAP Diversity Plus: LPS Assay for Monocyte Chemoattractant Protein-1 (MCP1) Biomarker Activity (AID 2283081); conditions: primary human HUVEC with PBMC; actives raise or lower the signal
In short: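 Human endothelial–PBMC co-cultures were dosed with chemical, then LPS-driven MCP-1 levels were quantified by ELISA at 24 h. Activity in either direction was fitted versus DMSO negative control.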

[12] = BSK_LPS_PGE2: BioMAP Diversity Plus: LPS Assay for Prostaglandin E2 (PGE2) Biomarker Activity (AID 2283082); conditions: primary human HUVEC with PBMC; actives raise or lower the signal
In short: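 ELISA read-out of PGE2 from human umbilical vein endothelial cells co-cultured with peripheral blood mononuclear cells under LPS, 24 h post-dose. Gain or loss of signal scored relative to DMSO baseline.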

[13] = read-out: Tissue Factor, F3 (gene 2152); experiment: BSK_LPS_TissueFactor: BioMAP Diversity Plus: LPS Assay for Tissue Factor Biomarker Activity (AID 2283084); conditions: primary human HUVEC with PBMC; actives raise or lower the signal
In short: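 ELISA signal for cell-surface Tissue Factor (CD142) was read 24 h after compound dosing of an LPS-stimulated human endothelial–PBMC primary co-culture. Gain or loss of signal was scored relative to DMSO.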

[14] = read-out: Vascular cell adhesion molecule 1 (VCAM1), VCAM1 (gene 7412); experiment: BSK_LPS_VCAM1: BioMAP Diversity Plus: LPS Assay for Vascular cell adhesion molecule 1 (VCAM1) Biomarker Activity (AID 2283086); conditions: primary human HUVEC with PBMC; actives raise or lower the signal
In short: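 ELISA read-out of VCAM-1 at 24 h post-dosing in an LPS-driven HUVEC/PBMC primary human co-culture; gain or loss of signal fitted bidirectionally against DMSO baseline. Cytotoxicity tracked in parallel cultures by SRB total-protein staining.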

CD38, CD38 (gene 952) = experiment: BSK_SAg_CD38: BioMAP Diversity Plus: SAg Assay for CD38 Biomarker Activity (AID 2283087); conditions: primary human HUVEC with PBMC; actives raise or lower the signal
In short: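 Measures CD38 on a human endothelial/PBMC co-culture driven by SEB and TSST-1, 24 h after compound exposure, using ELISA with fluorescence detection; DMSO defines baseline for bidirectional curve fitting.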

CD40, CD40 (gene 958) [15] = experiment: BSK_SAg_CD40: BioMAP Diversity Plus: SAg Assay for CD40 Biomarker Activity (AID 2283088); conditions: primary human HUVEC with PBMC; actives raise or lower the signal
In short: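 Compounds were dosed onto a human primary endothelial–PBMC co-culture, and after 24 h CD40 was quantified by ELISA using a fluorescence signal. Activity in either direction was fitted relative to DMSO.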

CD69, CD69 (gene 969) = experiment: BSK_SAg_CD69: BioMAP Diversity Plus: SAg Assay for CD69 Biomarker Activity (AID 2283089); conditions: primary human HUVEC with PBMC; actives raise or lower the signal
In short: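 Values derive from bidirectional fitting relative to DMSO vehicle. Cells: umbilical vein endothelium plus peripheral blood mononuclear cells, treated 24 h before fluorescent ELISA for CD69.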

[16] = read-out: C-C motif chemokine 2 (Homo sapiens) (UniProt P13500); experiment: BSK_KF3CT_MCP1: BioMAP Diversity Plus: KF3CT Assay for Monocyte Chemoattractant Protein 1 (MCP1/CCL2) Biomarker Activity (AID 2283073); conditions: primary human keratinocytes with fibroblasts; actives raise or lower the signal
In short: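 ELISA readout of MCP-1 after 24 h chemical dosing of a human skin primary co-culture of keratinocytes and foreskin fibroblasts. Activity was fitted in both directions against DMSO.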

[17] = read-out: Tumor necrosis factor (Homo sapiens) (UniProt P01375); experiment: BSK_LPS_TNFa: BioMAP Diversity Plus: LPS Assay for Tumour Necrosis Factor alpha (TNFa) Biomarker Activity (AID 2283085); conditions: primary human HUVEC with PBMC; actives raise or lower the signal
In short: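 HUVEC/PBMC co-culture, LPS-stimulated; 24 h post-dose; TNFa by ELISA; gain or loss of signal fitted bidirectionally vs DMSO baseline.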

Measured: outcome

Tumor necrosis factor (Homo sapiens), sequence (P01375 whole entry, looked up): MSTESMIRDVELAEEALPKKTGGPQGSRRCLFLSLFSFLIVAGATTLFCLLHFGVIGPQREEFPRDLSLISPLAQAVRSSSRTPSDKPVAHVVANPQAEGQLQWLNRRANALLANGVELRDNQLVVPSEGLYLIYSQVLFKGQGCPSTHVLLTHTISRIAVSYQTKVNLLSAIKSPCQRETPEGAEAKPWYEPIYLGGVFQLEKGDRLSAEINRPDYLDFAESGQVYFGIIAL
E-selectin (Homo sapiens), sequence (P16581 whole entry, looked up): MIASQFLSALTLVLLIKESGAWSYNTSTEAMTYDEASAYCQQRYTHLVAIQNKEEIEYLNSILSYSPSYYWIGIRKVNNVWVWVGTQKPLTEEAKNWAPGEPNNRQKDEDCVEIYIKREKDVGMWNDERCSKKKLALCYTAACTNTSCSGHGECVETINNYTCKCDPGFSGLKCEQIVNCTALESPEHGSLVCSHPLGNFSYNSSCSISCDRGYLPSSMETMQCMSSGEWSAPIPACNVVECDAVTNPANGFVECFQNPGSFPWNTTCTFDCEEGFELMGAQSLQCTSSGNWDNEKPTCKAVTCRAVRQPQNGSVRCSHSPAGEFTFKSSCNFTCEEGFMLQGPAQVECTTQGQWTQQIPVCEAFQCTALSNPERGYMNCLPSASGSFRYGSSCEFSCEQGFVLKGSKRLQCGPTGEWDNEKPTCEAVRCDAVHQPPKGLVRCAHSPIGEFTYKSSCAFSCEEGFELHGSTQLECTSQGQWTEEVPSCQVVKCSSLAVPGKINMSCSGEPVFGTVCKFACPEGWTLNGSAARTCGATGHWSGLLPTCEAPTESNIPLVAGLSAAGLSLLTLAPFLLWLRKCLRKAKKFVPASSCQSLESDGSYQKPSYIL

Cc1cccc(N)c1
not listed: [16] | [17]
inactive: all other assays above

O=P1(N(CCCl)CCCl)NCCCO1 (stereo not drawn)
not listed: [7]
inactive: all other assays above

CCOS(=O)(=O)OCC
not listed: [7]
inactive: all other assays above
